In PubChem BioAssay AID624417 (National Center for Advancing Translational Sciences (NCATS), 2012):
About 6,400 (1.6%) of roughly 410,000 compounds were called active. A call without a number means that no potency is given here. Inconclusive results (about 20%) are left out. The call rests on the fitted dose curve; in most records, active means well fitted inhibition curve with a large enough effect; inconclusive means small, poorly fitted or top-dose-only effect; inactive means no such curve, though single readings can be large or run the other way. The full list was thinned out, with actives kept by preference.

The compounds below were run against Glucagon-like peptide 1 receptor (Homo sapiens) (UniProt P43220) (assay: qHTS of GLP-1 Receptor Inverse Agonists (Inhibition Mode)). Conditions: HEK293 GLP-1R CRE-luciferase, luminescence, 24 h, GLP-1R form is constitutively active; series mostly up to 38.3 µM.
Summary of the method: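 Cells are plated, allowed 12 hours at 37 deg C, then treated with compounds for 24 hr before luciferase detection reagent is added and luminescence is read after 12 min at room temperature. The HEK293 line carries constitutively active GLP-1R with a cAMP-responsive reporter.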
Further: nearly all actives have a fitted effect of over 55% in size.
Potency means the concentration at half of the fitted maximal effect.

Glucagon-like peptide 1 receptor (Homo sapiens), sequence (P43220 whole entry, looked up): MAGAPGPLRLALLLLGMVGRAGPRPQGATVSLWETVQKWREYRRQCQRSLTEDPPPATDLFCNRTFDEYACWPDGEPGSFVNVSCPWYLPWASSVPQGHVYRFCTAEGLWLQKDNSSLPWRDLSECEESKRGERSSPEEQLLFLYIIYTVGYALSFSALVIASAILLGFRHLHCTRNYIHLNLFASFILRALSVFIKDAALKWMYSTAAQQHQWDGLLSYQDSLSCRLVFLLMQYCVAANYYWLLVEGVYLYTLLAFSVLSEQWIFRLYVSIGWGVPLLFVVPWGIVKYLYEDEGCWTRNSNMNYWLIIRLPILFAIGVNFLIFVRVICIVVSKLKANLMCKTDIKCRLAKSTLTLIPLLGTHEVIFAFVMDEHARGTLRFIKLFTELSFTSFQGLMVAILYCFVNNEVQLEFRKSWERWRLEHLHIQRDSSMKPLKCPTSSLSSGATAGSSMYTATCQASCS

**Q.** `CCc1ccc([C@@H]2CC(=O)[C@@H]3CN(S(=O)(=O)c4ccc(C)cc4)[C@H](c4ccc(Cl)cc4)C[C@@H]3N2S(=O)(=O)c2ccc(C)cc2)cc1` was tested. Which Potency did it give?
**A.** inactive

**Q.** With `NS(=O)(=O)c1ccc(CCNc2nc(C(F)(F)F)nc3ccccc23)cc1` as the compound, how does the Potency read?
**A.** inactive

**Q.** How did the Potency turn out when `COC(=O)C[C@@H]1C=C[C@@H](NS(=O)(=O)c2cccc(OC)c2)[C@@H](CO)O1` was run?
**A.** inactive

**Q.** With `CN(C)C(CNC(=O)c1cccc(S(=O)(=O)Nc2ccc(Br)cc2)c1)c1ccco1` (centres undefined) as the compound, how does the Potency read?
**A.** 12.6 µM (active)

**Q.** `O=C(NCc1ccc(F)cc1F)[C@@H]1CCCN1C(=O)[C@@H]1CCCN1C(=O)c1cccc(Cl)c1` was tested. Which Potency did it give?
**A.** inactive

**Q.** Which Potency does the source give for `O=C(CCNC(=O)c1ccccc1Cl)NCc1ccco1` here?
**A.** inactive

**Q.** `COCCNC(=O)C1(C)CCCN(Cc2cccc(F)c2)C1` (centres undefined) was tested. Which Potency did it give?
**A.** inactive

**Q.** With `COc1ccc(C(=O)O/N=C(\N)Cc2ccc(Cl)cc2Cl)cc1OC` as the compound, how does the Potency read?
**A.** 8.91 µM (active)

**Q.** For `O=C1CCC(CCC(=O)N2CCCC(C(=O)c3ccc(Cl)cc3)C2)=NN1` (centres undefined), which Potency is on record?
**A.** inactive

**Q.** With `CN1OC[C@@H]2CN(S(=O)(=O)c3cccc(C(F)(F)F)c3)[C@H](c3ccc(-c4cc5ccccc5o4)cc3)C[C@@H]21` as the compound, how does the Potency read?
**A.** inactive

**Q.** `CCc1ccc(OCC(=O)NCC(c2ccc(Cl)cc2)N2CCCCC2)cc1` (centres undefined) was tested. Which Potency did it give?
**A.** 8.91 µM (active)

**Q.** With `Cc1ccccc1CN1C(=O)c2ccccc2Sc2ccc(C(=O)NCCCN3CCOCC3)cc21` as the compound, how does the Potency read?
**A.** inactive

**Q.** `CCc1nc2c(OCCOc3ccccc3)cccn2c1N(C)C(=O)c1ccccc1F` was tested. Which Potency did it give?
**A.** inactive

**Q.** `C=CCOC(=O)c1ccccc1C(=O)OCC=C` was tested. Which Potency did it give?
**A.** inactive

**Q.** With `COCCNC(=O)C1CCCN(Cc2ccccc2Cl)CC1` (centres undefined) as the compound, how does the Potency read?
**A.** inactive

**Q.** How did the Potency turn out when `CCc1cccc(NC(=O)CCNS(=O)(=O)c2cccc3nonc23)c1` was run?
**A.** inactive

**Q.** `O=C1CCC(=O)N1CCC(=O)N(C(=O)NC1CCCCC1)C1CCCCC1` was tested. Which Potency did it give?
**A.** inactive

**Q.** `CC1CCc2c(nc3ncnn3c2Nc2ccc(OC(F)(F)F)cc2)C1` (centres undefined) was tested. Which Potency did it give?
**A.** 11.2 µM (active)

**Q.** For `COC(=O)[C@H]1[C@H]2C[C@H]3c4[nH]c5ccccc5c4CCN3C[C@@H]2CC[C@@H]1O`, which Potency is on record?
**A.** inactive

**Q.** `CCN(CC)C(=O)C1=C(C)N(Cc2ccc(OC)cc2)C(=O)C(CC(=O)NCc2ccco2)C1` (centres undefined) was tested. Which Potency did it give?
**A.** inactive

**Q.** With `COc1ccc(CN2C(=O)C(CC(=O)NCc3cccc4ccccc34)CC(C(=O)N3CCOCC3)=C2C)cc1` (centres undefined) as the compound, how does the Potency read?
**A.** inactive

**Q.** With `COc1ccc(C(C)(C)C)cc1NC(=O)CN(C)C1=NS(=O)(=O)c2ccccc21` as the compound, how does the Potency read?
**A.** inactive

**Q.** Which Potency does the source give for `Cc1ccc([C@H]2N[C@]3(CCCN(Cc4ccccc4)C3=O)[C@H]3C(=O)N(Cc4ccccc4)C(=O)[C@@H]23)cc1` here?
**A.** inactive

**Q.** `COc1ccc(NC(=O)CSc2nccn2Cc2ccc3c(c2)OCO3)cc1` was tested. Which Potency did it give?
**A.** inactive

**Q.** `COc1ccc(C2OC(CCc3ccccc3)Cc3[nH]c(=S)[nH]c(=O)c32)cc1` (centres undefined) was tested. Which Potency did it give?
**A.** 10 µM (active)

**Q.** `Cc1ccc(C(=O)NC(=S)NCCN2CCOCC2)cc1` was tested. Which Potency did it give?
**A.** inactive

**Q.** Which Potency does the source give for `COc1ccccc1N1CCN(CCCCOc2ccc(F)cc2)CC1` here?
**A.** 12.6 µM (active)

**Q.** For `O=C(N/N=C/c1ccc(OCc2ccccc2)cc1)c1ccc(O)cc1`, which Potency is on record?
**A.** 2.82 µM (active)

**Q.** With `CC(=O)Nc1ccc(NC(=O)CSCc2cnn(-c3ccccc3)c2-n2cccc2)cc1` as the compound, how does the Potency read?
**A.** inactive

**Q.** Which Potency does the source give for `COc1ccc(C)cc1N(CC(=O)N1CCC(C)CC1)S(=O)(=O)c1ccc(C)cc1` here?
**A.** inactive

**Q.** How did the Potency turn out when `COCCOCCn1cnc2ccccc21` was run?
**A.** inactive

**Q.** With `COc1nc(NC2CCCCC2)nc(N2CCCCCC2)n1` as the compound, how does the Potency read?
**A.** 5.01 µM (active)

**Q.** With `COCCCn1cc(CN2CC(N(C)C)CS2(=O)=O)nn1` (centres undefined) as the compound, how does the Potency read?
**A.** inactive

**Q.** For `O=S1(=O)CC(N2CCSCC2)CN1Cc1cn(Cc2cccc(Cl)c2)nn1` (centres undefined), which Potency is on record?
**A.** inactive

**Q.** Which Potency does the source give for `CCN(CC)S(=O)(=O)c1ccc(-c2cn3ccc(C)cc3n2)cc1` here?
**A.** inactive

**Q.** Which Potency does the source give for `OC[C@@H]1CN(Cc2cccs2)C[C@H](n2cnc3c(Nc4ccccc4)ncnc32)O1` here?
**A.** inactive

**Q.** `Nc1ncnc2c1ncn2[C@@H]1O[C@H](CNC(=O)[C@H](N)Cc2cccnc2)[C@@H](O)[C@H]1O` was tested. Which Potency did it give?
**A.** inactive

**Q.** Which Potency does the source give for `COC(=O)NC1(C(F)(F)F)NC(=O)N(C2CCCCC2)C1=O` (centres undefined) here?
**A.** inactive

**Q.** Which Potency does the source give for `CCc1cc(-c2nnn(CCC3COCCO3)c2CC)ccc1-c1cn(Cc2ccc3ccccc3c2)nn1` (centres undefined) here?
**A.** inactive

**Q.** With `CCCCCCNC(=O)O[C@]12C[C@@H](C(=O)OC)[C@@H](C(=O)OC)C[C@@]1(O)CN(S(=O)(=O)c1ccc(C)cc1)C2` as the compound, how does the Potency read?
**A.** inactive

**Q.** For `O=C1CCC(C(=O)OCC(=O)Nc2ccc(OC(F)F)cc2)=NN1`, which Potency is on record?
**A.** inactive

**Q.** For `COc1ccc(-c2nn(-c3ccccc3)cc2/C=C\C(=O)Nc2ccc(C(=O)O)cc2)cc1`, which Potency is on record?
**A.** inactive

**Q.** Which Potency does the source give for `O=C1NC[C@H](Cc2ccc(O)cc2)N(C[C@@H]2CCCN2C[C@H](Cc2ccccc2)N2C[C@H](Cc3ccccc3)N(CC3CCCCC3)C(=O)C2=O)C1=O` here?
**A.** inactive

**Q.** For `CN(C)S(=O)(=O)N1CCC(Oc2cccc(C(=O)NCCCC3CCCC3)c2)CC1`, which Potency is on record?
**A.** 10 µM (active)

**Q.** Which Potency does the source give for `CCC1=Nc2cc(C(=O)NCCCN3CCOCC3)ccc2Sc2ccc(Br)cc21` here?
**A.** 11.2 µM (active)

**Q.** `CCc1cccc(NC(=O)CN(c2ccc(C)c(C)c2)S(=O)(=O)c2ccsc2C(=O)OC)c1` was tested. Which Potency did it give?
**A.** inactive

**Q.** How did the Potency turn out when `Cn1c(C(=O)NCCCN2CCN(c3cccc(Cl)c3)CC2)cc2c(=O)n(C)c3ccccc3c21` was run?
**A.** inactive

**Q.** Which Potency does the source give for `O=C(OCc1cn([C@H]2C[C@H](c3ccccc3)N(C(=O)c3cccs3)C[C@@H]2O)nn1)c1ccccc1` here?
**A.** inactive

**Q.** `CCCCC(O)C1=C[N+](=O)CC=C1` (centres undefined) was tested. Which Potency did it give?
**A.** inactive

**Q.** For `COc1ccc(NC(=O)CSc2nnnn2-c2cccc(OC)c2)cc1`, which Potency is on record?
**A.** inactive

**Q.** With `CN1OC[C@@H]2CN(C(=O)C(C)(C)C)[C@H](c3ccc(-n4ccnc4)cc3)C[C@@H]21` as the compound, how does the Potency read?
**A.** inactive

**Q.** For `CCCCN1C(=O)C(CC(=O)NC(c2ccccc2)c2ccccc2)CC(C(=O)N2CCOCC2)=C1C` (centres undefined), which Potency is on record?
**A.** inactive

**Q.** For `CCOC(=O)c1cc2sccc2n1Cc1ccc(C#N)cc1`, which Potency is on record?
**A.** inactive

**Q.** How did the Potency turn out when `COc1ccc(CNC(=O)CN2C(=O)c3ccccc3S2(=O)=O)cc1` was run?
**A.** inactive

**Q.** Which Potency does the source give for `COc1ccc(-c2nc(CCNC(=O)c3ccc(Br)o3)cs2)cc1` here?
**A.** inactive

**Q.** Which Potency does the source give for `O=C(Nc1cc(F)ccc1F)c1ccc2c(=O)n3c(nc2c1)CCC3` here?
**A.** inactive

**Q.** With `Cc1ccc(F)c(S(=O)(=O)NC(=O)C2(C)CCN2C(=O)c2ccco2)c1` (centres undefined) as the compound, how does the Potency read?
**A.** inactive

**Q.** How did the Potency turn out when `COc1ccc(C(=O)OCC(=O)Nc2cc(C)on2)cc1F` was run?
**A.** inactive

**Q.** `COc1cccc(CNc2nc(C(F)(F)F)nc3ccccc23)c1` was tested. Which Potency did it give?
**A.** 10 µM (active)
